FBW7 act – FBW7 E3 ligase activators, primary screen, biochemical, AlphaScreen, human; AID 1259310, 2017; AlphaScreen FBW7–phospho-cyclin E peptide binding, activator screen; 650,000 tested, 0.13% active; normalized activity (activation), % at 26.1 µM; in the data active means normalized activity above about 1.9%;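 further: purified mutant Fbw7 with reduced substrate affinity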
TEAD-YAP block – TEAD-YAP interaction inhibition, primary screen, TEAD-YAP interaction inhibitor project, luminescence, HEK-TIYL cells; TEAD-Gal4/YAP UAS-luciferase luminescence; inhibition, % at 9.12 µM; 640,000 tested, 1.4% active; AID 1259422, 2018; in the data active means inhibition above about 32%;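 further: 0% = median of test compound wells and 100% = reference inhibitor wells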
GPR151 ag – activators of human GPR151, primary screen, cell-based, PathHunter beta-arrestin, luminescence; G-protein coupled receptor 151 (Homo sapiens), Q8TDV0; PathHunter beta-arrestin GPR151 cells; AID 1508602, 2020; activation, % at 11.2 µM; 650,000 tested, 1% active; in the data active means activation above about 4.9%;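 further: 0% = median of compound wells and 100% = cells with positive control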
MITF primary – MITF inhibitors, primary screen, biochemical, AlphaScreen, human. inhibition, % at 2.6 µM. AlphaScreen MITF homodimerization, bead proximity signal. 650,000 tested, 0.91% active; in the data active means inhibition above about 50%;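 further: 0% = vehicle wells with protein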
* marks the source's active call; other numbers are inactive results. The list is not random: actives were taken first. Their share in the collection is about 3.5%.

SMILES	FBW7 act	TEAD-YAP block	GPR151 ag	MITF primary
Cc1ccc(S(=O)(=O)Nc2ccc(S(=O)(=O)Nc3ccccc3Cl)cc2)cc1	0	4	-2	1
O=C(N/N=C/c1ccc(O)cc1O)c1cccs1	0	-25	-4	83*
CC(C)n1nnnc1CN1CCN(c2ccccc2F)CC1	0	6	1	9
COc1ccc(-c2cn3nc(C)c(C)nc3n2)cc1OC	0	-54	1	2
CCOC(=O)/C(C#N)=N/Nc1ccccc1C#N	0	-8	-1	52*
N#Cc1c(N)nc2sc(C(N)=O)c(N)c2c1-c1cccs1	0	42*	0	-8
CC(C)OCCNC(=O)CC1C(=O)NCCN1Cc1ccc(F)c(F)c1 (centres undefined)	0	1	-1	-4
COc1ccccc1C(=O)N1CCN(S(=O)(=O)c2ccc(Cl)cc2)CC1	1	5	0	14
CCN1CCN(C2CCN(Cc3cc(OC)c(OC)c(OC)c3)CC2)CC1	0	-3	-1	49
Clc1ccccc1-c1cnn2c(NCCc3cccnc3)ccnc12	0	65*	2	-2
CC(=O)N(Cc1ccc(F)cc1)C1=C(NCCc2ccccc2)C(=O)c2ccccc2C1=O	0	60*	2	15
CC(=O)N1c2ccc([N+](=O)[O-])cc2C(C)(c2ccc(N(C)C)cc2)CC1(C)C (centres undefined)	0	-4	0	11
COCCCn1nnnc1SCC(=O)Nc1cccc(C(C)=O)c1	0	15	0	15
COc1ccc(-c2nc(NCCc3ccc(O)cc3)c3[nH]cnc3n2)cn1	0	33*	2	8
COc1ccc(S(=O)(=O)NC2CCCCC2)cc1	0	-8	-2	22
COc1ccc(S(=O)(=O)N(CCc2ccccc2)CC(=O)NCC2CCCO2)cc1OC (centres undefined)	0	-12	2	-7
Cc1cc(C)c(S(=O)(=O)NCc2ccncc2)c(C)c1	0	46*	0	-6
c1cc(Nc2ccc(N3CCOCC3)cc2)nc(NCc2ccc3c(c2)OCO3)n1	0	38*	1	6
CC(=O)OCCN(C)c1cc(SC2CCCCC2)c2nonc2c1[N+](=O)[O-]	0	-7	-1	20
COC(=O)CN1C(=O)S/C(=C/c2ccc(Br)cc2)C1=O	0	-5	-1	-9
CN(C)CCN(CC1CCCC1)C(=O)Nc1ccc(-c2cn[nH]c2)cc1N(C)CCN(C)C	0	36*	1	12
CC(C)N(CCNc1nc(-c2ccc(C(=O)NC3CC3)cc2)nc2c1ncn2-c1ccsc1)C(C)C	0	60*	-1	-9
CCSc1nnc(C2CCN(CC(=O)Nc3cccc4ccccc34)CC2)n1C	2.8*	4	-1	1
COc1cc(OC)cc(C(=O)Nc2nc(-c3ccccn3)cs2)c1	0	49*	0	18
O=C(Nc1cccc(Cl)c1)NC1(C(F)(F)F)Oc2ccccc2O1	1	-2	1	19
SMILES	FBW7 act	TEAD-YAP block	GPR151 ag	MITF primary
CC(C)(C)c1csc(NC(=O)c2cccc(F)c2)n1	0	-45	3	-11
CCOc1ccc(NC(=O)c2oc3ccccc3c2NC(=O)c2ccco2)cc1	2.6*	5	0	1
COC(=O)c1cc(C(=O)N2CCN(c3cccc(Cl)c3)CC2)cc([N+](=O)[O-])c1	0	63*	1	4
CCn1c2ccccc2c2nnc(SCC(=O)Nc3ncc(Br)cc3Br)nc21	0	-1	-1	0
Cc1ncccc1C(=O)N1CCCC(C(=O)c2ccc3ccccc3c2)C1 (centres undefined)	0	-22	1	11
Cc1ccc(C)c(S(=O)(=O)N2CCCC2CNC(=O)C(=O)Nc2ccccc2F)c1 (centres undefined)	1	0	-3	14
COc1cc(C2CC(=O)Nc3cc4c(cc32)OCO4)cc(OC)c1OC (centres undefined)	0	49*	0	-7
O=C(Nc1ccc(Oc2ccccc2)cc1)c1ccc(F)c([N+](=O)[O-])c1	0	57*	0	11
CCC(C)(C)NC(=O)CN(C(=O)CCC(=O)Nc1nccs1)c1ccccc1C	0	-10	1	-10
O=C(/C=C/Nc1cccc(Cl)c1Cl)c1ccco1	0	53*	-2	-3
CCC(C)Nc1ncnc2scc(-c3ccccc3)c12 (centres undefined)	0	9	1	4
CC(=O)c1cn(CC(=O)Nc2cccc(C)c2C)c2ccccc12	0	40*	0	-2
COc1cc(C(=O)Nc2ccc3c(c2)oc2ccccc23)cc(OC)c1OC	0	57*	0	-4
O=C(NCCCc1cccnc1)c1ccc(-n2cc(NC(=O)C3CCOC3)cn2)cc1 (centres undefined)	0	32*	-1	16
O=C(Nc1ccc(F)cc1)N1CCN(Cc2nc3ccccc3n2Cc2ccccc2)CC1	0	-25	-1	3
Cc1ccc(NN=c2c(=O)c3ccccc3c2=O)cc1	0	-39	0	27
CC1CCCN(Cc2cc(-c3ncccn3)ccc2O)C1 (centres undefined)	0	3	2	11
Cc1cc(C)cc(N2C(=O)NC(=O)/C(=C/c3cn(CC(=O)O)c4ccccc34)C2=O)c1	0	10	1	25
CCn1c(SCC(=O)Nc2cccc(C(=O)O)c2)nnc1-c1cccc(C)c1	1	1	0	7
COc1ccc(OC)c(-c2cc(Cl)c3c(c2)CC(CNC(=O)c2nonc2C)O3)c1 (centres undefined)	0	-9	1	-1
Cn1c(-c2ccc(Br)cc2)cnc1NCc1ccc(C#N)cc1	0	-17	0	33
Cc1ccc(C2=NC(C)(C)N=C2SCC(=O)Nc2ccc3c(c2)OCCO3)cc1	3.7*	15	0	-10
O=Cc1ccc(-c2ccc(C(=O)O)c(O)c2)o1	0	3	-1	86*
c1ccc2c(Nc3nccc(Nc4ccc(N5CCOCC5)cc4)n3)nccc2c1	0	62*	4	15
CN1C(=O)C2ON(c3ccc(Cl)cc3)C(c3ccccc3)C2C1=O (centres undefined)	0	11	-1	6
SMILES	FBW7 act	TEAD-YAP block	GPR151 ag	MITF primary
CCOC(=O)C1CCN(c2nc3c(C)cccc3cc2CN[C@H]2CCCCNC2=O)CC1	0	8	-1	5
O=C(CSCC(=O)Nc1nc2ccccc2s1)Nc1nc(-c2cccs2)cs1	0	-9	3	-2
CCc1ccc2oc(-c3ccccc3)cc(=NCC(=O)O)c2c1	0	32*	-3	14
COc1ccc(N2CC(c3nc(-c4cc(OC)c(OC)c(OC)c4)no3)CC2=O)cc1Cl (centres undefined)	0	-4	-2	-3
Cc1ncn(-c2ccc(Nc3ncc(Cl)c(-c4cn[nH]c4)n3)cc2)n1	0	7	0	-4
CC(C)C[C@@H]1NC(=O)[C@@H]2C[C@H](NCc3ccc(C(C)C)cc3)CN2C1=O	0	3	-1	2
COCCn1c2c(c(=O)[nH]c1=O)C(c1ccccc1)C1=C(N2)c2ccccc2C1=O (centres undefined)	0	10	1	7
CCOc1ccc(Nc2nc(-c3c(C)nc4ncccn34)cs2)cc1	0	58*	1	-6
c1cncc(CCNc2ccnc3c(-c4ccc5ccccc5c4)cnn23)c1	0	59*	0	-8
